High-throughput results from PubChem.
Most compounds without a hit are left out; they make up all but 1.8% or so of the library.
MIN6 prolif-1 – inducers of MIN6 beta-cell proliferation, primary screen, ATP luminescence, uHTS | MIN6 cells proliferation, ATPlite luminescence, 48 h; cells starved in 0.2% serum; 100% = growth in 10% serum | proliferation, % at 10 µM | 330,000 compounds, 0.29% hits;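 active means compounds whose signal lies at least 3.5 SD above the mean of all wells on their plate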;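 further: 0% = DMSO-treated cells in low-serum medium and 100% = 10% serum control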
A3A deaminase – APOBEC3A ssDNA deaminase inhibitors, primary screen, selectivity assay for APOBEC3G inhibitor project, biochemical, FAM/TAMRA oligo cleavage fluorescence; DNA dC->dU-editing enzyme APOBEC-3A (Homo sapiens), P31941; recombinant A3A, FAM/TAMRA ssDNA deamination fluorescence; inhibition, % at 20 µM; 330,000 compounds, 0.41% hits;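 active means at least 40% inhibition at 20 µM here, with at most 30% in a related deaminase screen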;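 further: plate controls were A3A with DMSO for no effect and wells lacking A3A enzyme for full effect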
Target sequence (P31941 whole entry, looked up): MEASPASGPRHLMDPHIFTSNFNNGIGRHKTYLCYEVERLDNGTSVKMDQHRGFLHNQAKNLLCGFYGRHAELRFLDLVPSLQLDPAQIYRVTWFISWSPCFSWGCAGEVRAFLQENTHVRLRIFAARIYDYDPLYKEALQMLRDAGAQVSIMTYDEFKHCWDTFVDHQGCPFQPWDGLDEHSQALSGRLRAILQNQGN
VLA-4 inh – inhibition in human VLA-4 binding assay, primary screen, VLA-4 allosteric modulator project, MLPCN library, flow cytometry, VLA-4 expressing cells; ligand binding flow cytometry; Integrin alpha-4 (Homo sapiens), P13612; 330,000 compounds, 0.2% hits; inhibition, % (about 7 µM as worked out from the volumes in the protocol); AID 2557, 2010; in the data active means inhibition above about 50%
APOBEC3G inh – APOBEC3G DNA deaminase inhibitors, primary screen, biochemical, fluorescence, single-stranded DNA substrate, uHTS. DNA dC->dU-editing enzyme APOBEC-3G (Homo sapiens), Q9HC16. recombinant A3G, ssDNA deamination FAM/TAMRA fluorescence. inhibition, % at 20 µM. 330,000 compounds, 0.28% hits. AID 493012, 2011;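 active means inhibition of at least 40% at 20 µM, with no more than 30% in the related APOBEC3A deaminase screen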;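 further: plate controls were DMSO wells with A3G for no effect and wells lacking A3G enzyme for full effect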
Target sequence (Q9HC16 whole entry, looked up): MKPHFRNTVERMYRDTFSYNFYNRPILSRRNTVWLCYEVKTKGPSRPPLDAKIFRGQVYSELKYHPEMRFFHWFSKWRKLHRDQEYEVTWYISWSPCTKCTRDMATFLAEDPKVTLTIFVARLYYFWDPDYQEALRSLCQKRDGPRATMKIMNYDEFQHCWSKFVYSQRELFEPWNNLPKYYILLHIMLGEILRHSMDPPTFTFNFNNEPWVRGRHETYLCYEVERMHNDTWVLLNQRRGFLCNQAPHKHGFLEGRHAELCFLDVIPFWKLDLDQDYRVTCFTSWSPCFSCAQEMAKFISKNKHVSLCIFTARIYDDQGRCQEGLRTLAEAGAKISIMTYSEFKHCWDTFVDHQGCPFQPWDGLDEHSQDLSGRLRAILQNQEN
NRP1-CendR mod – modulators of CendR peptide binding to NRP-1, primary screen, biochemical, fluorescence polarization, uHTS; AID 602438, 2012; inhibition, % at 25 µM; 360,000 compounds, 0.85% hits; FAM-RPARPAR peptide binding to NRP-1;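 active means inhibition or corrected inhibition above about 18%, plus a signal ratio from 0.5 to 1.5, limit read from the data, passing the limit was not always enough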
MIN6 prolif-2 – inducers of beta-cell proliferation in MIN6, confirmation, MIN6 cells, mouse; AID 463095, 2010; shares compounds with MIN6 prolif-1; ATPlite luminescence, 48 h; cells kept in 0.2% serum; scaled between 0.2% and 10% serum; proliferation increase, % at 50 µM; 920 tested, under 10 active;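 active means proliferation increase above 40% at any of the four tested concentrations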
Starred values were filed as active, the others as inactive; / = no result shown.

SMILES	MIN6 prolif-1	A3A deaminase	VLA-4 inh	APOBEC3G inh	NRP1-CendR mod	MIN6 prolif-2
Cc1ccc(S(=O)(=O)NC(CC(=O)OCc2ccccc2)C(=O)OCc2ccccc2)cc1 (centres undefined)	/	/	/	/	5	/
COc1ccc(Br)cc1S(=O)(=O)NCc1ccccc1	0	5	6	0	12	/
Cc1cccc(C(=O)OCC(=O)N2CCCCCC2)c1	-3	0	-3	-3	6	/
CCc1cccc(CC)c1N(COC)C(=O)Cn1nnc2ccccc21	9.7*	5	1	5	1	-3
Cc1ccccc1-n1ccnc1SCC(=O)Nc1cccc(S(=O)(=O)NC2=NCCC2)c1	3	-3	-3	-6	3	/
COc1ccc2c(Cl)c(C(=O)N/N=C/c3cccnc3)sc2c1	15*	-5	5	-11	2	-2
CC1CCCCC1NS(=O)(=O)c1ccc(-n2cnnn2)cc1 (centres undefined)	0	0	7	-3	-9	/
C/C(=N/NC(=O)c1ccc(Br)s1)c1ccncc1	15*	-2	1	0	-4	3
COc1ccc(C2=Nn3c(nnc3-c3ccccc3C(F)(F)F)SC2)cc1OC1CCOC1 (centres undefined)	8.8*	2	6	13	1	-6
COc1ccc(CN(C)C(=O)c2ccc(NS(=O)(=O)c3ccc(C)c([N+](=O)[O-])c3)cc2)c(OC)c1OC	-2	3	-10	0	-9	/
CC1CCN(CCOc2ccccc2-c2ccccc2)CC1	0.0*	-1	-5	-6	11	-5
COC(=O)c1ccccc1NC(=O)c1cc(-c2ccc(C)cc2)on1	8.3*	2	-7	1	17	0
CC(C)c1ccc(C2/C(=C(/O)c3ccc(F)cc3)C(=O)C(=O)N2CCCN2CCOCC2)cc1 (centres undefined)	-3	-5	-14	-4	-16	/
CCOC(=O)c1c(C)[nH]c(C)c1C(=O)CSc1nnnn1-c1ccccc1	5.5*	4	-4	0	-18	3
CCCCN(C(=O)CCC(=O)Nc1cc(C)on1)C(C(=O)NC(C)(C)C)c1ccccc1Cl (centres undefined)	-1	3	1	2	-2	/
COc1ccc(C(=O)N2CCC2)cc1S(=O)(=O)NCc1ccc(Cl)cc1	8.2*	-4	3	-7	-9	-2
COC(=O)c1c(C)[nH]c(C(=O)CSc2nnnn2-c2ccccc2)c1C	-2	-1	-5	-2	8	/
O=c1c2ccccc2nc(SCc2cn3ccsc3n2)n1-c1ccccc1	6.1*	-1	4	-6	-16	-6
C/C(=N/NC(=O)c1ccc(Br)s1)c1cccnc1	-3	0	1	2	0	/
O=C1CN(S(=O)(=O)c2ccccc2)c2ccccc2N1	13*	-3	8	-16	8	-1
Cc1ccc(-c2nn3c(C)nnc3s2)cc1NC(=O)COc1ccc(Cl)cc1	10.0*	-1	0	-2	-4	-2
Cc1ccc(OC(C)C(=O)Nc2ccc3c(c2)n(C)c(=O)n3C)cc1C (centres undefined)	7.8*	2	1	-8	13	0
CC(=O)N1CCN(Cc2cc(=O)oc3ccccc23)CC1	/	/	/	/	10	/
C[C@H](O)[C@@H]1C(=O)N2CCc3c([nH]c4ccccc34)[C@@H]2C[C@@H]1N(C)C(=O)NC1CCCCC1	/	/	/	/	-6	/
Cc1ccc([C@H]2N[C@]3(CCCN(Cc4ccc(Cl)cc4)C3=O)[C@H]3C(=O)N(Cc4ccccc4)C(=O)[C@@H]23)cc1	/	/	/	/	2	/
SMILES	MIN6 prolif-1	A3A deaminase	VLA-4 inh	APOBEC3G inh	NRP1-CendR mod	MIN6 prolif-2
Cc1cc(=O)n(Cc2ccccc2)c2ccccc12	9.2*	-3	9	-7	4	3
COc1ccc(F)cc1S(=O)(=O)NCc1ccccc1	0.0*	6	/	0	-1	0
COC(=O)c1ccc(S(=O)(=O)NCc2cccc(OC)c2)n1C	5.5*	2	14	-8	-12	0
O=C1NC(c2ccc(Cl)cc2)Oc2ccccc21 (centres undefined)	-2	-8	0	-5	3	/
COc1ccc(C2=Nn3c(nnc3-c3ccncc3)SC2)cc1OC	8.6*	0	2	-1	-9	6
Cc1ccc(S(=O)(=O)N2CCOC23CCN(C(=O)c2ccccc2Br)CC3)cc1	13*	-3	22	-4	5	-6
CC1(C)CN2C(=O)c3ccccc3C2(C)S1 (centres undefined)	8.0*	-4	-1	-12	10	0
COC(=O)c1ccc(S(=O)(=O)NCc2ccc(S(N)(=O)=O)cc2)n1C	-3	2	12	-4	1	/
CC(=O)Nc1cc(C(=O)N(C)Cc2ccccc2)ccc1S(=O)(=O)c1ccc(C)cc1	13*	-4	-8	-8	3	-3
CC(=O)Nc1cc(-c2cccc(C(=O)NCCO)c2)cn2c(-c3ccc(F)c(Cl)c3)cnc12	/	/	/	/	-21	/
CN(Cc1ccccc1)C(=O)c1cccc(NC(=O)Cc2cccc([N+](=O)[O-])c2)c1	-1	-2	-1	-6	-5	/
COc1cc(OC)cc(-c2c(-c3cccs3)c3cc(-c4cnc(OC)nc4)ccc3n2C)c1	-6	-2	25	-5	0	/
Cc1cc(NC(=O)CCC(=O)N(CC(C)C)C(C(=O)NC(C)(C)C)c2ccccc2Cl)no1 (centres undefined)	6.7*	2	-3	-4	0	-3
O=C1NC(c2ccc(Br)cc2)Oc2ccccc21 (centres undefined)	6.4*	-2	5	-3	-10	-2
COc1ccc(C2=Nn3c(nnc3-c3ccccc3OC)SC2)cc1OC1CCOC1 (centres undefined)	-3	1	15	12	15	/
COc1cc(/C=N/NC(=O)CN(Cc2ccccc2)S(=O)(=O)c2ccc3c(c2)OCCO3)ccc1O	0.0*	-2	2	-2	4	-5
COc1cc(S(=O)(=O)NC2CCCCC2C)ccc1-n1cnnn1 (centres undefined)	7.6*	2	1	4	4	-4
Cc1cc(=O)n(Cc2ccccc2)c2c(C)cccc12	-2	-2	13	-6	0	/
